Measured values from PubChem BioAssay (EPA / NIEHS).
Several values for one entry are separate records, joined by “and”; a condition that tells them apart may be missing. Equal values may be shown once. Inconclusive results are not listed. Where a structure was tested more than once in an assay, its records may differ in their call. Activity calls are given as the source filed them. The calls were made as follows, unless noted: active = hit-call score of the fitted dose curve at least 0.9, where 1 is the maximum; inconclusive = response in the unintended direction; inactive = score below 0.9.

Columns and labels:
[1] = read-out: X-box binding protein 1 (XBP1), XBP1 (gene 7494); assay: LTEA_HepaRG_XBP1: Life Technologies and Expression Analysis (LTEA) Assay for X-box binding protein 1 (XBP1) using HepaRG (AID 2283540; active = hit-call score of the fitted dose curve at least 0.9, where 1 is the maximum; inactive = score below 0.9); conditions: mRNA level, 48 h; actives raise or lower the signal
Outline: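 Differentiated human HepaRG cells in serum-free induction medium were exposed in duplicate for 48 h to eight half-log concentrations up to 100 uM in 0.5% DMSO. XBP1 mRNA was quantified by qRT-PCR, normalised to ACTB, GAPDH and POLR2A, with bidirectional fitting against DMSO.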

[2] = LTEA_HepaRG_LDH_cytotoxicity: Cytotoxicity Assessment in the Life Technologies and Expression Analysis (LTEA) Assay (AID 2283563);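 as to AC50: LDH activity released into spent culture medium as a marker of cell death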
Outline: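 Differentiated human HepaRG cells, plated 48 h beforehand, were switched to serum-free induction medium and exposed for 48 h to eight half-log concentrations (top 100 uM) in 0.5% DMSO. LDH was measured in spent medium; activity was fitted relative to DMSO vehicle.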

[3] = ATG_XTT_Cytotoxicity: Cytotoxicity Assessment in the Attagene TRANS-FACTORIAL HepG2 Assay (AID 2283584);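 as to AC50: cells exposed to compound for 24 h before reading; active means loss of viability signal versus DMSO baseline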
Outline: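 HepG2 human liver cells, transiently transfected with multiple GAL4-UAS reporter units, were dosed and read at 24 h by XTT as cell number. Loss of signal was fitted relative to DMSO negative control baseline.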

[4] = TOX21_p53_BLA_p2_viability: Viability Assessment in the Tox21 HCT-116 p53 Agonism Beta-lactamase Assay, Phase 2 (AID 2283591);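 also: compound exposure lasted 16 h at 37 °C; actives lower the ATP signal meaning cytotoxicity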
Outline: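 HCT-116 p53-bla cells (4000/well) rested 5 h at 37C, then received compounds in DMSO (217-fold dilution) for 16 h at 37C, 5% CO2. After the CCF4 read, CellTiter-Glo was added; ATP luminescence was read after 30 min at room temperature.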

[5] = target: Cellular tumor antigen p53 (Homo sapiens) (UniProt P04637); assay: TOX21_p53_BLA_p2_ratio: Tox21 HCT-116 p53 Agonism Beta-lactamase Assay, Ratio, Phase 2 (AID 2283592)
Sequence of Cellular tumor antigen p53 (Homo sapiens) (P04637 whole entry, looked up): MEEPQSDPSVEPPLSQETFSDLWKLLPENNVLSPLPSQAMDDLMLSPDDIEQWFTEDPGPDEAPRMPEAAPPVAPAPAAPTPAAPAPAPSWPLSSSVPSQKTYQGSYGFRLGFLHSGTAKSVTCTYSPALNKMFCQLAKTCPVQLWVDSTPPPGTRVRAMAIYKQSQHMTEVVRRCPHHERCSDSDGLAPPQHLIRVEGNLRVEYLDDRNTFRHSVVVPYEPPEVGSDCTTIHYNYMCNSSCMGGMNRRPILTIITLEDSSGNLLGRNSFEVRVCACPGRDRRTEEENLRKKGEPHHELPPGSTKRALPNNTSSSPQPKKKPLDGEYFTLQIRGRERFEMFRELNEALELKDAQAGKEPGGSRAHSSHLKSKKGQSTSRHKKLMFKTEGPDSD
Outline: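 HCT116 cells carrying a p53-responsive beta-lactamase reporter were plated, incubated 5 h at 37C, then dosed with compounds in DMSO (217-fold dilution) for 16 h. CCF4-AM substrate was added for 2 h at room temperature; the 460/530 nm emission ratio gave gain-of-signal activity relative to DMSO.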

[6] = TOX21_p53_BLA_p3_viability: Viability Assessment in the Tox21 HCT-116 p53 Agonism Beta-lactamase Assay, Phase 3 (AID 2283593);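 also: cells exposed to compound for 16 h before reading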
Outline: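 HCT-116 cells (4000/well) rested 5 h at 37C, then got DMSO compounds by pin tool (217-fold dilution) for 16 h at 37C, 5% CO2. After the bla read, CellTiter-Glo was added and luminescence read at 30 min, room temperature.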

[7] = target: Cellular tumor antigen p53 (Homo sapiens) (UniProt P04637); assay: TOX21_p53_BLA_p3_ratio: Tox21 HCT-116 p53 Agonism Beta-lactamase Assay, Ratio, Phase 3 (AID 2283596)
Outline: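 HCT116 p53-bla cells (4000/well) given compound in DMSO (217-fold dilution) after 5 h, incubated 16 h at 37C. CCF4-AM substrate 2 h at room temperature; 460/530 nm emission ratio, gain fitted against DMSO.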

[8] = TOX21_p53_BLA_p4_viability: Viability Assessment in the Tox21 HCT-116 p53 Agonism Beta-lactamase Assay, Phase 4 (AID 2283597);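 also: hits lower the luminescence signal meaning cytotoxicity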
Outline: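 HCT116 p53-bla cells (4000/well) rested 5 h at 37C, then received compounds in DMSO (217-fold dilution) for 16 h at 37C, 5% CO2. CellTiter-Glo was added after the CCF4-AM read, and luminescence was read after 30 min at room temperature.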

[9] = target: Cellular tumor antigen p53 (Homo sapiens) (UniProt P04637); assay: TOX21_p53_BLA_p5_ratio: Tox21 HCT-116 p53 Agonism Beta-lactamase Assay, Ratio, Phase 5 (AID 2283599)
Outline: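 HCT-116 cells carrying a p53-inducible beta-lactamase reporter were seeded at 4000 cells/well and dosed after 5 h with compound in DMSO (217-fold dilution). After 16 h at 37C, CCF4-AM substrate was added for 2 h, and the 460/530 nm emission ratio was scored as gain-of-signal versus DMSO.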

[10] = TOX21_p53_BLA_p5_viability: Viability Assessment in the Tox21 HCT-116 p53 Agonism Beta-lactamase Assay, Phase 5 (AID 2283600)
Outline: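 Cells were plated at 4000/well, rested 5 h at 37C, then given compounds in DMSO (217-fold dilution) for 16 h at 37C, 5% CO2. Following the CCF4-AM beta-lactamase read, CellTiter-Glo was added and luminescence was read after 30 min at room temperature.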

Measured: AC50

CNC(=O)CSP(=S)(OC)OC
inactive: [1] | [2]

Cc1[nH]c(=O)n(C(C)(C)C)c(=O)c1Cl
inactive: [1] | [2]

COP(=S)(OC)Oc1ccc(SC)c(C)c1
inactive: all assays above

N#CN
inactive: [1] | [2]

Clc1ccccc1-c1nnc(-c2ccccc2Cl)nn1
inactive: [1] | [2]

Oc1cc(Cl)ccc1Oc1ccc(Cl)cc1Cl
active: [2] 78.6 µM and 78.2 µM and 78 µM | [3] 66.3 µM and 51.2 µM and 39.8 µM | [4] 31.6 µM | [5] 73.1 µM | [6] 54.2 µM | [7] 78.1 µM | [8] 41.3 µM | [9] 81.1 µM | [10] 48 µM
inactive: [1] | [3] | [4] | [5] | [8] | [9] | [10]

CCC(C)Nc1c([N+](=O)[O-])cc(C(C)(C)C)cc1[N+](=O)[O-] (stereo not given)
active: [1] 73.8 µM
inactive: [2]

Oc1ccc(Cl)cc1Cc1ccccc1
active: [2] 91.5 µM and 93.3 µM and 94.7 µM | [4] 70.3 µM and 66.7 µM | [5] 85 µM and 57.2 µM | [6] 72.8 µM | [8] 67.5 µM and 23.3 µM and 36.5 µM | [9] 79 µM and 86.7 µM | [10] 73.6 µM and 70.6 µM
inactive: [1] | [3] | [5] | [6] | [7] | [10]

C#CCN1C(=O)COc2cc(F)c(N3C(=O)C4=C(CCCC4)C3=O)cc21
inactive: [1] | [2]

O=C(O)C(F)(F)C(F)(F)C(F)(F)C(F)(F)C(F)(F)C(F)(F)C(F)(F)F
active: [1] 50 µM
inactive: [1] | [2] | [3] | [4] | [5] | [6] | [7] | [8] | [9] | [10]

O=[N+]([O-])/N=C1\NCCN1Cc1ccc(Cl)nc1
active: [1] 25.5 µM
inactive: [2]

CCCN(CCC)c1c([N+](=O)[O-])cc(C(F)(F)F)cc1[N+](=O)[O-]
inactive: [1] | [2]

CCCN(CCOc1c(Cl)cc(Cl)cc1Cl)C(=O)n1ccnc1
active: [1] 78.8 µM | [2] 36 µM | [5] 86.1 µM | [7] 75 µM | [9] 75.3 µM
inactive: [3] | [4] | [6] | [7] | [8] | [9] | [10]

CCOC1Oc2ccc(OS(C)(=O)=O)cc2C1(C)C (stereo not given)
active: [2] 83.8 µM
inactive: [1]

COP(=S)(OC)Oc1ccc([N+](=O)[O-])cc1
not listed: [10]
inactive: all other assays above

O=C(O)CCCOc1ccc(Cl)cc1Cl
inactive: all assays above

O=S1OCC2C(CO1)C1(Cl)C(Cl)=C(Cl)C2(Cl)C1(Cl)Cl (stereo not given)
active: [2] 94 µM | [4] 46.1 µM and 81.5 µM | [5] 73.9 µM and 86.2 µM | [6] 54.1 µM | [8] 70.9 µM and 85.8 µM | [9] 87.3 µM and 73.3 µM | [10] 75.3 µM and 70.2 µM
inactive: [1] | [3] | [6] | [7]

O=C(NC(=O)c1c(F)cccc1F)Nc1ccc(OC(F)(F)C(F)OC(F)(F)F)c(Cl)c1 (stereo not given)
inactive: [1] | [2]

CNC(=O)/C=C(\C)OP(=O)(OC)OC
inactive: [1] | [2]

ClC1C(Cl)C(Cl)C(Cl)C(Cl)C1Cl (stereo not given)
inactive: [1] | [2] | [3] | [4] | [5] | [6] | [7] | [8] | [9] | [10]
active: [8] 72.6 µM | [9] 86.7 µM

O=S(=O)(O)C(F)(F)C(F)(F)C(F)(F)C(F)(F)C(F)(F)C(F)(F)C(F)(F)C(F)(F)F
inactive: [1] | [2] | [3] | [4] | [5] | [6] | [7] | [9] | [10]
active: [2] 75.8 µM and 79.2 µM and 75.4 µM | [3] 151 µM and 157 µM | [4] 46.1 µM | [6] 61.4 µM | [8] 64.6 µM and 48.8 µM and 59.3 µM
